Bioassay records (PubChem BioAssay)
ELG1 repair inh = inhibitors of ELG1-dependent DNA repair in HEK293T cells. HEK293T ELG1-luciferase reporter, luminescence, 16 h; DNA damage induced by 5-fluorouridine. Potency, µM (highest dose often 46.1 µM), for inactives: at the top dose activity change, negative = inhibition, most hits filed as inhibitors. AID 504467. 330,000 compounds, 2.3% hits; further: on the % scale 0 is the no-effect control and ±100 the full control effect; nearly all actives have a fitted effect of over 55% in size
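Cells (2,000 per well) received 5-fluorouridine plus test compound or DMSO and were incubated 16 hr at 37 °C, 5% CO2. Luciferase activity was read by luminescence 30 min after ONE-Glo addition; signal suppression marked inhibition of damage-induced ELG1 function.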
NPC1 promoter act = NPC1 promoter activation; Huh7 NPC1 promoter luciferase reporter, 24 h; Potency, µM (series often up to 9.22 µM), for inactives: at the highest dose activation, actives largely listed as activators; 320,000 compounds, 2.4% hits; AID 485313; further: % of control where 0% means no effect; nearly all actives have a fitted effect of over 60% in size
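Quantitative HTS used a cell-based reporter: Huh7 cells stably bearing the NPC1 promoter upstream of luciferase were treated with compounds for 24 h, and promoter activation was read as luminescence.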
Rab9 promoter act = activators of Rab9 promoter. Potency, µM (titrated, usually from 9.22 µM), inactives show top-dose activation, negative = inhibition, actives largely listed as activators. 320,000 compounds, 2.8% hits. Huh7 Rab9 promoter-luciferase reporter, luminescence, 24 h; further: % of control where 0% means no effect; nearly all actives have a fitted effect of over 60% in size
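Promoter activation is measured as luciferase luminescence in Huh7 cells stably transfected with a Rab9 promoter–luciferase construct, following 24 h compound exposure at 37 °C and 10 min reagent incubation at ambient temperature.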
FLuc counter = counter-screen for miR-21 project: firefly luciferase inhibitors or activators. 360,000 compounds, 6.9% hits. purified FLuc, Km substrates, luminescence inhibition. Potency, µM (titrated, usually from 57.5 µM), for inactives: at the highest dose activity change, negative = inhibition, hits mostly inhibitors;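 further: plate controls were vehicle for no effect and reference inhibitor for full effect; nearly all actives have a fitted effect of over 55% in size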
Target sequence (P08659 whole entry, looked up): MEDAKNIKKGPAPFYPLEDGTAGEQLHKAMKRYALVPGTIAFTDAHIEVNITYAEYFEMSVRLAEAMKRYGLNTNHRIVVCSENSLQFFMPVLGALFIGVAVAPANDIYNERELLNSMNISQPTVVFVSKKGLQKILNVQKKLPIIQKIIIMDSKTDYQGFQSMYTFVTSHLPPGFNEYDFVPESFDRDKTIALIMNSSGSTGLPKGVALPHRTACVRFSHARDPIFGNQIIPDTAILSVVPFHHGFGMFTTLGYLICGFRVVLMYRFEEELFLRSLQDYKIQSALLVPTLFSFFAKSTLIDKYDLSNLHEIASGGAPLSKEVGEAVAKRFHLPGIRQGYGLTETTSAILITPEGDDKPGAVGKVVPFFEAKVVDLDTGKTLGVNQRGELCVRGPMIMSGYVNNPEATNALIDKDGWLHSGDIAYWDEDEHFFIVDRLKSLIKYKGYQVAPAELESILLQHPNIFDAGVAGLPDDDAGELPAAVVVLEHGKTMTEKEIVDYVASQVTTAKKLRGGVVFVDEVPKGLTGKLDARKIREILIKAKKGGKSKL
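Purified P. pyralis luciferase, 10 nM final, with Km-level 10 uM D-luciferin and 10 uM ATP in 50 mM Tris acetate pH 7.5, 10 mM Mg acetate, 0.01% Tween-20, 0.05% BSA; 6-point qHTS titration about 60 µM downward; luminescence read.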
SMN2 splice up = enhancers of SMN2 splice variant expression | 210,000 compounds, 2.8% hits | AID 1458 | Potency, µM (top dose mostly 46.1 µM), for the others: at the top dose activity change, positive = activation, actives largely listed as activators | HEK293 SMN2-luciferase splicing reporter, luminescence, 30-36 h; further: % of control where 0% means no effect; nearly all actives have a fitted effect of over 55% in size
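HEK293 cells carry an SMN2 minigene-luciferase reporter in which exon 7 inclusion puts luciferase in frame. Cells were seeded at 2000 cells/well, attached for 10-12 hours, then exposed to compounds for 30-36 hours at 37C before ONE-Glo luminescence.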
ELG1 genotox = inducers of genotoxicity in HEK293T ELG1-luciferase cells; HEK293T ELG1-luciferase reporter, luminescence, 16 h; Potency, µM (highest dose often 46 µM), for inactives: top-dose activity change, positive = activation, hits mostly activators; 330,000 compounds, 1.3% hits; AID 504466; further: % of control where 0% means no effect; nearly all actives have a fitted effect of over 60% in size
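Genotoxicity was scored as increased ELG1-luciferase reporter signal, measured by ONE-Glo luminescence (30 min, room temperature). Compound or vehicle exposure of the HEK293T reporter cells lasted 16 hr at 37°C.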
Starred values were filed as active, the others as inactive; u = inconclusive; x = no result given; [ ] = dose if it differs, or a comment. In the library only some 9.3% were active in any assay of this set; here they are far more common. The call rests on the fitted dose curve; in most records, active means well fitted curve in the direction sought with a large enough effect; inconclusive means small, poorly fitted or top-dose-only effect, or another doubt; inactive means no such curve, though single readings can be large; an effect the other way counts as inactive or inconclusive. Potency means the concentration at half of the fitted maximal effect.

SMILES | ELG1 repair inh | NPC1 promoter act | Rab9 promoter act | FLuc counter | SMN2 splice up | ELG1 genotox
COc1cccc(-c2noc(-c3ccc(Br)o3)n2)c1 | u | 2.5µM* | 1.4µM* | 3µM* | 22µM* | u
CCC(=O)Nc1cccc(NC(=S)NC(=O)c2cccc(C)c2)c1 | u | 3.2µM* | 1.6µM* | u | 11µM* | u
COc1ccc(CCn2ccc(O)c(Cc3c(F)cccc3Cl)c2=O)cc1OC | u | -3% | -2% | -2% | -5% | -2%
NC(=O)/C(=C/c1ccc2c(c1)OCO2)NC(=O)c1ccco1 | -1% | 0% | -6% | 5% | -7% | 1%
c1ccc(CCNc2nc(-c3ccncc3)nc3ccccc23)cc1 | 15µM* | -23% | -19% | -1% | x | -16%
Cc1c(NC(=O)c2ncn[nH]2)cccc1-c1nc2ccccc2s1 | u | 19% | 22% | 4.3µM* | 8% | 1%
O=C(OC[C@H]1O[C@@H](OC(=O)c2cc(O)c(O)c(OC(=O)c3cc(O)c(O)c(O)c3)c2)[C@H](OC(=O)c2cc(O)c(O)c(OC(=O)c3cc(O)c(O)c(O)c3)c2)[C@@H](OC(=O)c2cc(O)c(O)c(OC(=O)c3cc(O)c(O)c(O)c3)c2)[C@@H]1OC(=O)c1cc(O)c(O)c(OC(=O)c2cc(O)c(O)c(O)c2)c1)c1cc(O)c(O)c(OC(=O)c2cc(O)c(O)c(O)c2)c1 | u | 1% | 0% | u | x | -9%
N#C/C(=N/Nc1ccccc1F)C(=N)N1CCOCC1 | u | 23% | 23% | -20% | 5% | 5%
Oc1ccccc1C(Nc1nccs1)c1ccc2cccnc2c1O (configuration not stated) | 3.7µM* | -32% | -41% | 1% | x | 7%
O=C(NCC1CCCO1)c1coc2nc3ccccc3nc12 (configuration not stated) | u | 3% | 9% | 11µM* | 5% | -1%
O=C(COc1ccc(Cl)cc1Cl)Nc1ccccn1 | u | u | 0.1µM* | 0.076µM* | -13% | -11%
O=C(NC(N1CCOCC1)C(Cl)(Cl)Cl)c1ccco1 (configuration not stated) | u | u | u | 8.5µM* | x | 16µM*
CC(C)c1ccc(-c2noc(SCC(=O)N3CCCCC3C)n2)cc1 (configuration not stated) | x | x | x | 3µM* | x | x
O=C(C1=C(c2ccccc2)C(=O)c2ccccc2C1=O)c1ccccc1 | 6.5µM* | -1% | -3% | 5% | -109% | -11%
Cc1cccc(OCC(=O)Nc2ccc(N3CCN(C(=O)c4ccco4)CC3)cc2)c1C | -15% | -4% | -11% | -1% | -46% | 1%
CC(Sc1ccc(Cl)cc1)C(=O)Nc1ccc(S(=O)(=O)N2CCOCC2)cc1 (configuration not stated) | -20% | -1% | 0% | 3% | -6% | -1%
O=C(Nc1nc2ccc(S(=O)(=O)N3CCCC3)cc2s1)C1CCCCC1 | u | -33% | -24% | 0% | -37% | -2%
Cc1ccccc1C(=O)NCCc1nnc(SCC(=O)Nc2nc(-c3ccccc3)cs2)n1C | u | 18% | 14% | -3% | 6% | -1%
COc1cccc(NC(=O)N2CCN(c3nc(-c4cccc(OC)c4)cs3)CC2)c1 | 15µM* | -12% | -6% | u | x | -19%
O=c1[nH]c(-c2ccco2)nc2sc3c(c12)CCCC3 | u | 2µM* | 1.6µM* | 3µM* | 1µM* | 9.2µM*
O=C(Cc1ccccc1)Nc1ccc(NC(=S)NC(=O)c2ccccc2)cc1 | -16% | -1% | 3% | 1% | x | 5%
Cc1ccc(S/C=C\C(=O)c2ccccc2)cc1 | u | 10% | 11% | 0.13µM* | -3% | 18µM*
Cc1ccc(OCc2csc(N)n2)cc1 | u | u | 4µM* | 24µM* | 13µM* | u
C(=C\c1nc(-c2ccccc2)no1)/c1ccccc1 | u | 1.6µM* | 0.56µM* | 1.3µM* | 10µM* | u
O=C(CCSc1ccccc1)Nc1nc2c(s1)CCCC2 | u | 30% | 28% | 19µM* | 8% | 23µM*
SMILES | ELG1 repair inh | NPC1 promoter act | Rab9 promoter act | FLuc counter | SMN2 splice up | ELG1 genotox
COc1ccc(Cl)cc1NC(=O)NN1CCN(C)CC1 | -10% | 17% | 19% | -4% | x | 2%
O=C(COC(=O)c1cc[n+]([O-])cc1)Nc1cc([N+](=O)[O-])ccc1Cl | -7% | -7% | -5% | -2% | x | 3%
CCOc1ccc(C(=O)COC(=O)c2cccc(-n3cnnn3)c2)cc1 | u | u | u | 2.7µM* | x | 23%
O=C(Cn1nc(-c2ccc(Cl)cc2)c2ccccc2c1=O)Nc1cccc(C(F)(F)F)c1 | x | x | x | -1% | -10% | x
O=C(CSCc1cnn(-c2ccccc2)c1-n1cccc1)NCc1cccc(Cl)c1 | x | x | x | 0% | x | x
COc1cc(/C=N/O)ccc1OCc1ccc(C(=O)O)cc1 | u | u | 0.089µM* | 0.054µM* | 0.4µM* | u
COC(=O)[C@H](C)N(Cc1ccc(Cl)c(Cl)c1)S(=O)(=O)CCN1CCN(c2ccccc2)CC1 | u | x | x | x | x | -10%
CC1(C)CC(c2nc(-c3ccc([N+](=O)[O-])cc3)cs2)CCO1 (configuration not stated) | u | -3% | -2% | -10% | -90% | -6%
COc1cccc(Cn2cccc(NC(=O)Nc3ccc(C#N)cc3)c2=O)c1 | -15% | -15% | -3% | u | -60% | -3%
CCCCn1c(SCC(=O)c2cc(OC)ccc2OC)nc2cc(S(N)(=O)=O)ccc21 | 8% | 0% | 1% | 0% | -11% | -1%
COc1ccc(CNC(=O)CCCCCn2c(=O)[nH]c3ccccc3c2=O)cc1 | x | x | x | 5% | x | x
CN(C)c1ccc(/C=C/c2nnnn2-c2ccccc2)cc1 | u | 2µM* | 1.6µM* | 8.5µM* | 16µM* | u
CCc1cccc(NC(=O)c2sc3nc4n(c(=O)c3c2C)CCC4)c1 | u | 2µM* | 2.8µM* | 17µM* | x | u
Cc1cccc(C(=O)Nc2cc(-c3nc4cccnc4s3)ccc2C)c1 | x | x | x | -2% | x | x
CCOc1ccc(S(=O)(=O)NCCC(=O)NCCCSc2ccccc2)cc1 | -14% | 0% | -1% | 3% | x | 1%
COc1ccccc1C(=O)Nc1cc2c(cc1N1CCOCC1)n(C)c(=O)n2C | x | x | x | 1% | 13% | x
Cc1cccc(-c2cnn(-c3ccccc3)c2N)c1 | u | u | 3.5µM* | 6.7µM* | x | u
O=C(O)c1ccccc1C(=O)N1CCN(Cc2ccc3c(c2)OCO3)CC1 | 9% | -5% | 2% | -2% | x | 0%
O=C(/C=C/c1ccc(Cl)cc1)c1cccnc1 | u | 2% | -4% | 21µM* | -8% | 14%
Cc1cc([N+](=O)[O-])nn1Cc1ccc(C(=O)N/N=C/c2ccccc2)cc1 | u | -3% | -2% | u | -5% | 6%
CCN(c1ccccc1)S(=O)(=O)c1nnc(NC(=O)C(C)Oc2ccccc2)s1 (configuration not stated) | x | x | x | -19% | x | x
CN(C)c1ccc(NC(=O)CSc2nnc(C3CCCCC3)n2N)cc1 | 13% | 1% | -1% | u | x | 5%
Cc1cccc(NC(=O)CNC(=O)c2ccc3nc[nH]c3c2)c1C | 10% | -1% | -2% | 0% | x | 0%
Nc1nonc1-c1noc(N2CCCCC2)n1 | u | -2% | u | 19µM* | 14% | u
